# Results from ChEMBL document CHEMBL3433997, “St. Jude Leishmania screening dataset” (2016).
# What was measured:
# Format in all cases: functional
# [1] = biological target: Solute carrier family 2, facilitated glucose transporter member 1 (Homo sapiens) (UniProt P11166); assay: ST_JUDE_LEISH: Cytotoxicity at 2uM final concentration against transgenic Leishmania Mexicana promastigotes LmGLUT1 that are glucose transport deficient and complemented with the human glucose transporter GLUT1. Activity is measured by DNA content using SYBR green in vitro
# Chain of Solute carrier family 2, facilitated glucose transporter member 1 (Homo sapiens) (P11166 whole entry): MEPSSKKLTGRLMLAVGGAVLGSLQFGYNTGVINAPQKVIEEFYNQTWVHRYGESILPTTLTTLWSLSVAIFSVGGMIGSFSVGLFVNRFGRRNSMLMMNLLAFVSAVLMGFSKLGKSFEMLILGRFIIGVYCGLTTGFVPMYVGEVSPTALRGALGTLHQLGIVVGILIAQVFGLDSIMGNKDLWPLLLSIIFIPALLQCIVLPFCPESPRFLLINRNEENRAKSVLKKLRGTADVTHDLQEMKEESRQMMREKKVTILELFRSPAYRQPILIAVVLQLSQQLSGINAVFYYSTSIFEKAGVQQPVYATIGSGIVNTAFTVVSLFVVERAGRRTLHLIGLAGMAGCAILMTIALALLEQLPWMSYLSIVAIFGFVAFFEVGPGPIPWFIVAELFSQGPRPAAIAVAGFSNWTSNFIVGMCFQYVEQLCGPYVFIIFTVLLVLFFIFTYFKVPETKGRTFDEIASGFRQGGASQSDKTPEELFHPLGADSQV
# [2] = biological target: Hexose transporter 1 (Plasmodium falciparum) (UniProt O97467); assay: ST_JUDE_LEISH: Cytotoxicity at 2uM final concentration against transgenic Leishmania Mexicana promastigotes LmPfHT that are glucose transport deficient and complemented with the Plasmodium falciparum hexose transporter. Activity is measured by DNA content using SYBR green in vitro
# [3] = biological target: Glucose transporter (Leishmania mexicana) (UniProt O61059); assay: ST_JUDE_LEISH: Cytotoxicity at 2uM final concentration against transgenic Leishmania Mexicana promastigotes LmGT2 that are glucose transport deficient and complemented with the L. Mexicana glucose transporter 2. Activity is measured by DNA content using SYBR green in vitro
SMILES,inhibition [1] [%],inhibition [2] [%],inhibition [3] [%]
CC(C)Oc1cc(-c2ccc(S(C)(=O)=O)cc2)nc(N(Cc2cccc(F)c2F)Cc2cccc(F)c2F)n1,-1.85,0.65,-2.49
CC(C)(CNC(=O)[C@H]1CCCCN1)c1nc(-c2ccc(Cl)c(O)c2)c(-c2ccncc2)[nH]1,5.66,4.64,6.24
COc1ccc2nccc([C@@H](O)CN3CCC(NC(=O)c4cc5cccnc5[nH]4)CC3)c2c1,5.47,3.5,-0.32
CCCNC(=O)c1ccc(N2CCC(c3ccccc3C)CC2)nc1,0.89,0.25,0.97
COc1cc(NC(=O)/C=C/c2cc(F)cc(F)c2F)cc(OCCN2CCC3(CC2)OCCO3)c1,3.83,3.1,1.7
C[C@@H](NC(=O)c1nn(-c2ccc(Cl)cc2)c(=O)c2ccccc12)C(C)(C)C,1.61,1.12,0.85
O=C(NCc1ccc(F)cc1)Nc1ccc(-c2ccc(-c3nc4ccccc4[nH]3)cc2)cc1,1.28,-0.46,0.75
COc1cc(N)c(Cl)cc1C(=O)NC1CCC(NCC2CCCCC2)CC1 (centres undefined),2,1.99,1.15
CCOc1ccc(C=CC(=O)Nc2ccc3nc(N4CCOCC4)cc(C)c3c2)cc1OC,10.1,9.63,4.75
COc1ccc2nc(C)cc(Nc3ccc(Oc4ccc(Cl)cc4)c(Cl)c3)c2c1,7.89,6.68,2.63
COc1cccc(CNCC(C)(C)c2nc(-c3ccc(Cl)c(O)c3)c(-c3ccncc3)[nH]2)c1,-1.42,-3.17,2.87
O=C(/C=C/c1ccccc1O)N1CCC(CCN2CCC(c3c[nH]c4ccccc34)CC2)CC1,-5.26,-3.35,-2.57
N#Cc1ccc(N[C@@H](CC2CCCCC2)C(=O)NCc2cc(Cl)cc(Cl)c2)c2ccccc12,2.42,5.09,4.82
N=C(N)Nc1nc(-c2cccc(NC(=O)Cc3ccccc3)c2)cs1,2.29,4.02,3.44
CNCCNCc1cccc(-c2cccc(-c3nc4cc(C(F)(F)F)ccc4[nH]3)c2)c1,2.15,1.32,0.13
Cc1cc(NC(=O)c2cccs2)ccc1OC1CCN(Cc2ccc(F)cc2)C1 (centres undefined),0.09,0.19,1.92
Cc1cccc2nc(-c3ccc(-c4cccc(CNCc5ccccc5)c4)cc3)[nH]c12,16.8,9.57,6.25

SMILES,inhibition [1] [%],inhibition [2] [%],inhibition [3] [%]
CN1CCN(Cc2ccc(-c3cc4c(Nc5ccc(OCc6cccc(F)c6)c(Cl)c5)ncnc4s3)[nH]2)CC1,12.7,11.4,8.25
CCCCSc1ccc2nc(-c3c[nH]c4ccc(C#N)cc34)cn2c1,-0.49,3.17,3.81
O=C(CC(=O)C(F)(F)F)c1ccc2c(c1)OCO2,1.45,1.74,2.14
CS(=O)(=O)N(CC(O)Cn1c2ccc(Cl)cc2c2cc(Cl)ccc21)c1ccccc1 (centres undefined),0.79,1.45,2.64
COc1c(C2CCN(CCCCNC(=O)c3ccc(-c4ccc(Cl)cc4)cn3)CC2)ccc2c1CCCC2,-1.51,-0.19,-2.15
N=C(N)CCN(Cc1ccc(Cl)cc1)c1ccc(Cl)cc1,0.7,0.7,0.65
O=C(Nc1ccc(OC2CCN(Cc3ccc(F)cc3)CC2)c(Cl)c1)c1ccsc1,-1.74,2.64,1.51
CCCCCCN1CCCN(Cc2ccc(C(=O)Nc3cccc(CC)c3)cc2)CC1,4.76,3.36,8.83
CN(Cc1cc(C(F)(F)F)cc(C(F)(F)F)c1)C(=O)C(Cc1ccc(F)cc1)C1CCCNC1 (centres undefined),6.71,4.23,6.9
COc1ccc2nccc([C@@H](O)CN3CCC(NCc4cnc5c(c4)NC(=O)CS5)C(F)C3)c2c1 (some centres undefined),-0.32,-0.31,0.86
O=c1cc(-c2ccc3ccccc3c2)[nH]c2ccccc12,2.83,2.68,2.23
CN1CCN(CCCN(Cc2cccc(-c3ccc(CNCCc4ccccc4)cc3)c2)C(=O)c2cccs2)CC1,4.14,4.22,3.91
Cc1cc(N[C@@H](CC(C)C)C(=O)Nc2ccccc2)nc(NCc2ccccc2C)n1,8.7,8.35,5.01
O=C(c1ccccc1)N(Cc1ccccc1-c1ccc(CNCCc2ccccc2)cc1)C1CCN(Cc2ccccc2)CC1,12.2,10.8,14.7
O=C(Nc1ccc(-c2cccc(-c3nc4cc(C(F)(F)F)ccc4[nH]3)c2)cc1)c1ccc(=O)[nH]n1,3.7,2.75,2.97
CCN(CC)CCNc1ccnc2ccc3ccccc3c12,1.6,6.78,2.97
